phage Ecoli inh = growth loss of phage-infected E. coli, primary screen, RecBCD inhibitor project, absorbance, with phage, HTS | 0.26% of 360,000 active | inhibition, % at 11.9 µM | AID 651602, 2012; in the data active = inhibition above about 11%
E coli growth-1 = E. coli V3065 growth inhibition, primary screen, counter-screen for AddAB inhibitor project, absorbance, OD600; AID 449728, 2010; 18 h; inhibition, % at 11.9 µM; 0.27% of 330,000 active;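 active = inhibition above the campaign's mean inhibition across all tested compounds plus 3 SD, cut at about 9.9% in these data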;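 also: uninfected addAB+ strain grown without phage in ampicillin broth; 0% = DMSO wells and 100% = ciprofloxacin 0.95 µg/ml wells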
Tat export inh = E. coli Tat export inhibitors, primary screen, MC4100, TorA-mCherry reporter, fluorescence, single point; inhibition, % at 10 µM; 0.036% of 340,000 active; AID 488895, 2010;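 active = mean replicate inhibition at least 50% and at least half of replicates individually reaching 50%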;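 also: exported cargo escapes ClpAP degradation while cytoplasmic cargo is degraded and loses fluorescence; 0% = median of neutral control wells and 100% = median of NaSCN control wells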
AddAB inh = growth inhibition of E. coli expressing H. pylori AddAB, primary screen, AddAB inhibitor project, absorbance; inhibition, % at 11.9 µM; 0.29% of 330,000 active; AID 435030, 2010; in the data active = inhibition above about 12%;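 also: 0% = vehicle wells of infected cells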
E coli growth-2 = E. coli growth inhibition, primary screen, OD600; Escherichia coli growth, 23 h; stronger effect = lower value; OD600 absorbance (test concentration not listed); 0.21% of 330,000 active; AID 1053175, 2014;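 active = OD600 absorbance below the run mean of sample wells minus 3.6 SD, in any replicate, cut at about 0.56 in these data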
RecBCD conf = growth loss of phage-infected RecBCD+ E. coli, confirmation, RecBCD inhibitor project, absorbance, E. coli V66, T4 gene 2 phage | shares compounds with phage Ecoli inh | E. coli V66 + T4 2- phage, growth OD | inhibition, % at 11.9 µM | 45% of 890 active | AID 651982, 2013;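 active = mean inhibition over triplicates exceeding the hit threshold derived in the original primary screen, cut at about 11% in these data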
Ecoli viability = E. coli viability inhibition, counter-screen for RecBCD inhibitor project, absorbance, high throughput. shares compounds with phage Ecoli inh. absorbance (OD) growth. inhibition, % at 11.9 µM. 29% of 890 active. AID 651983, 2013; in the data active = inhibition above about 20%;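 also: E. coli strain V66 grown with compound alone and no phage infection; 0% = bacteria with DMSO vehicle only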
AddAB counter = growth loss of phage-infected AddAB-carrying E. coli, confirmation, counter-screen for RecBCD inhibitor project, absorbance, E. coli V3065, T4 phage. shares compounds with phage Ecoli inh. E. coli expressing H. pylori AddAB + T4 phage, OD growth; gene 2 mutant T4, recBCD-deleted host. inhibition, % at 11.9 µM. 45% of 890 active. AID 651984, 2013;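 active = mean inhibition above the solvent-only control wells' mean plus 3 SD, cut at about 22% in these data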;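 also: higher means less bacterial growth from phage killing when AddAB is blocked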
Active calls of the source: *; ! = repeats disagree. Sampled rows, rich in hits. Any-hit rate of the full collection: about 0.51%.

Screening O=C(c1ccco1)N1CCCN(Cc2nc(-c3ccc4c(c3)OCO4)no2)CC1 returned phage Ecoli inh 14.9*, E coli growth-1 -0.2, Tat export inh 3.8, AddAB inh -1.7, E coli growth-2 0.677, RecBCD conf 1.1, Ecoli viability 1.4 and AddAB counter -1.6.
For NC(=S)NN=Cc1cc(-c2cccc(N)c2)ccn1 the results were phage Ecoli inh 21.2*, RecBCD conf 13.8*, Ecoli viability 16.0 and AddAB counter 31.7*.
`O=C1N/C(=N\N=Cc2ccccn2)SC1Cc1cccc(SC(F)F)c1` (stereo not given) gave E coli growth-2 0.69.
`COc1ccccc1C1C(C(C)=O)=C(C)N=c2sc(=Cc3cc(OC)c(OC)c(OC)c3)c(=O)n21` (stereo not given) gave E coli growth-2 0.722.
For CC(Oc1ccc2ccccc2c1)C(=O)NN=Cc1cccnc1 (stereo not given) the results were E coli growth-2 0.661.
`O=[N+]([O-])c1ccc(C=NNS(=O)(=O)c2ccc(Cl)cc2)o1` gave E coli growth-2 0.5.
CN(C)c1ccc(/C=C/c2cccc[n+]2[O-])cc1 was read as phage Ecoli inh 2.2, E coli growth-1 1.4, Tat export inh -7.9 and AddAB inh 1.1.
Screening CC1CCN(C(=O)c2ccc(S(=O)(=O)N3CCCCCC3)cc2)CC1 returned phage Ecoli inh 2.5, E coli growth-1 1.9, Tat export inh 4.2, AddAB inh 2.7 and E coli growth-2 0.649.
For CCOP(=O)(OCC)C(=NOC(=O)c1ccccc1C)C(N)=O the results were E coli growth-2 0.673.
`O=C(/C(=N/N=C/c1ccc(O)c(O)c1O)c1ccccc1)c1ccccc1` gave phage Ecoli inh 11.6*, E coli growth-1 5.9, Tat export inh 5.5, AddAB inh 7.5, RecBCD conf 6.5, Ecoli viability 6.5 and AddAB counter 7.0.
`CCSc1nnc(NC(=O)c2cnccn2)s1` gave E coli growth-1 -0.1, AddAB inh 1.3 and E coli growth-2 0.723.
Screening Oc1c(Br)cc(Br)cc1CNc1cccc2cccnc12 returned phage Ecoli inh 0.3, E coli growth-1 -3.7, Tat export inh -3.0, AddAB inh -2.1 and E coli growth-2 0.637.
`CC1(C(=O)N/N=C/c2ccc([N+](=O)[O-])o2)CC1(Br)Br` (stereo not given) gave phage Ecoli inh 5.4, E coli growth-1 4.8, Tat export inh -3.9 and AddAB inh 5.4.
For CC1CN(N=Cc2ccc([N+](=O)[O-])o2)C(=N)O1 (stereo not given) the results were phage Ecoli inh 45.8*, Tat export inh 11.6, E coli growth-2 0.065*, RecBCD conf 85.1*, Ecoli viability 101.7* and AddAB counter 102.9*.
Screening COc1ccc(-c2[nH]ncc2C=NNC(=O)c2ccncc2)c(OC)c1 returned E coli growth-2 0.72.
For Cc1[nH]nc(C(F)(F)F)c1N=NN1CCOCC1 the results were phage Ecoli inh 99.6*, Tat export inh 82.9*, RecBCD conf 99.2*, Ecoli viability 103.0* and AddAB counter 100.3*.
